Measured values taken from PubChem BioAssay (Tox21).
Inconclusive results are not listed. Where a call stands in place of a potency, no number is given. The source made the active and inactive calls. Unless noted, calls follow the shape of the dose curve; as a rule, active = well fitted curve in the direction sought with a large enough effect in the repeat runs; inconclusive = weak or mixed curves; inactive = no such curve, though single readings can be large; an effect the other way counts as inactive or inconclusive.

Legend:
[1] = qHTS assay for small molecules that induce genotoxicity in human embryonic kidney cells expressing luciferase-tagged ATAD5 (AID 651632); conditions: HEK293T ATAD5-luciferase induction, 16 h; series mostly up to 83.3 µM; also: nearly all actives have a fitted effect of over 15% in size
Outline: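 Cells were seeded at 2,000 per well, dosed with compound, and incubated 16 hr at 37C in 5% CO2. Luciferase activity was then quantified after a 30 min room-temperature incubation with Amplite.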

[2] = qHTS assay for small molecule agonists of the p53 signaling pathway - cell viability (AID 651633; calls by dose curve; also: nearly all actives have a fitted effect of over 30% in size; also: potency is read from the fitted curve at half-maximal effect); conditions: p53RE-bla HCT-116 viability, ATP luminescence, 16 h; series mostly up to 83.3 µM
Outline: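 p53RE-bla cells were treated with compound for 16 hours at 37 C. Cytotoxicity was then measured as CellTiter-Glo luminescence after 30 min at room temperature.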

[3] = qHTS assay for small molecules that induce genotoxicity in human embryonic kidney cells expressing luciferase-tagged ATAD5 - cell viability (AID 651634; calls by dose curve; also: nearly all actives have a fitted effect of over 25% in size; also: potency is read from the fitted curve at half-maximal effect); conditions: HEK293T ATAD5-luc cells viability, CellTiter-Fluor, 15.5 h; series mostly up to 83.3 µM
Outline: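 Cells (HEK293T, luciferase-tagged ATAD5) are seeded at 2,000 per well, dosed with compound or DMSO vehicle, and incubated 15.5 hr at 37C and 5% CO2. CellTiter-Fluor is added for 30 min before fluorescence is measured.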

[4] = qHTS assay to test for compound auto fluorescence at 590 nm (red) in HepG2 cells (AID 720674); conditions: HepG2 autofluorescence, red 540/590 nm, 1 h; series mostly up to 46 µM
Outline: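 Fluorescence at 590 nm emission following 540 nm excitation was recorded from HepG2 wells one hour after compound transfer, with DMSO-only wells as vehicle and Rose Bengal sodium equivalency as the scale.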

[5] = qHTS assay to test for compound auto fluorescence at 535 nm (green) in HepG2 cells (AID 720675); conditions: green autofluorescence 485/535 nm, 1 h; series mostly up to 46 µM
[6] = qHTS assay to test for compound auto fluorescence at 460 nm (blue) in HEK293 cells (AID 720678); conditions: blue autofluorescence 405/460 nm; series mostly up to 46 µM
Outline: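 Intrinsic compound fluorescence is recorded in live HEK293 cultures after overnight incubation at 37C, 5% CO2, using excitation 405 nm and emission 460 nm. Values are referenced to triamterene.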

[7] = qHTS assay to test for compound auto fluorescence at 590 nm (red) in HEK293 cells (AID 720679); conditions: red autofluorescence 540/590 nm; series mostly up to 46 µM
Outline: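 Red autofluorescence, HEK293 cells: 2,000 cells/well; attach 4-5 hr 37C; add 23 nL cpd or DMSO; incubate o/n 37C 5% CO2; read Ex540/Em590; Rose Bengal sodium reference.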

[8] = qHTS assay to test for compound auto fluorescence at 535 nm (green) in HEK293 cells (AID 720680); conditions: green autofluorescence 485/535 nm; series mostly up to 46 µM
[9] = qHTS assay to test for compound auto fluorescence at 460 nm (blue) in HEK293 cell free culture (AID 720681); conditions: cell-free medium, autofluorescence 405/460 nm (blue); series mostly up to 46 µM
Outline: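 Compounds were added to cell-free DMEM with 10% FBS and fluorescence read directly. The blue channel used 405 nm excitation and 460 nm emission, with triamterene as the reference fluorophore.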

[10] = qHTS assay to test for compound auto fluorescence at 535 nm (green) in HEK293 cell free culture (AID 720682); conditions: cell-free medium, green autofluorescence 485/535 nm; series mostly up to 46 µM
Outline: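 Compounds were pin-transferred into cell-free DMEM with 10% FBS, and green fluorescence was read at excitation 485 nm and emission 535 nm. Intensities were expressed as fluorescein-equivalent values.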

[11] = qHTS assay to test for compound auto fluorescence at 590 nm (red) in HEK293 cell free culture (AID 720683); conditions: cell-free medium autofluorescence, Ex540/Em590 red; series mostly up to 46 µM
Outline: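 Cell-free wells of DMEM with 10% FBS received compound, and intrinsic fluorescence was read at excitation/emission 540/590 nm. Values expressed as equivalence to Rose Bengal sodium.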

[12] = qHTS assay to test for compound auto fluorescence at 590 nm (red) in HepG2 cell free culture (AID 720684); conditions: cell-free medium autofluorescence, red 540/590 nm; series mostly up to 46 µM
Outline: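 Auto fluorescence equivalency versus Rose Bengal sodium, red channel Ex/Em 540/590 nm; compounds in cell-free MEM/10% FBS; DMSO vehicle control.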

[13] = qHTS assay to test for compound auto fluorescence at 460 nm (blue) in HepG2 cell free culture (AID 720685); conditions: Cell-free culture medium, blue autofluorescence 405/460 nm; series mostly up to 46 µM
Outline: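 Cell-free plates of MEM plus 10% FBS received 23 nL compound or DMSO vehicle; blue-channel (405/460 nm) intensity scored against triamterene as reference fluorophore.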

[14] = qHTS assay to test for compound auto fluorescence at 535 nm (green) in HepG2 cell free culture (AID 720686); conditions: Cell-free medium, green autofluorescence 485/535 nm; series mostly up to 46 µM
[15] = qHTS assay to test for compound auto fluorescence at 460 nm (blue) in HepG2 cells (AID 720687); conditions: autofluorescence 405/460 nm, 1 h; series mostly up to 46 µM
Outline: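 HepG2 cells in MEM with 10% FBS, attached overnight at 37 C, were exposed to compound or DMSO for 1 hr at 37 C, 5% CO2. Blue fluorescence was read at 405/460 nm, with triamterene as reference fluorophore.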

[16] = biological target: Glucocorticoid receptor (Homo sapiens) (UniProt P04150); experiment: qHTS assay to identify small molecule agonists of the glucocorticoid receptor (GR) signaling pathway (AID 720691; active = well fitted activation curve with a large enough effect in the signal ratio in the repeat runs, not every such curve was filed as active; the % refers to the signal ratio); conditions: GR-bla HeLa, beta-lactamase reporter ratio, 18 h; activation: at 62.4 µM (top of the series)
Outline: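 Steps: seed GR-bla HeLa cells, incubate 4 h at 37 C/5% CO2; pin-transfer DMSO-dissolved compounds; incubate 18 h at 37 C; add LiveBLAzer B/G FRET substrate; after 2 h at room temperature, measure fluorescence.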

[17] = qHTS assay for small molecule disruptors of the mitochondrial membrane potential (AID 720635); conditions: HepG2 mitochondrial membrane potential, Mito-MPS dye ratio; series mostly up to 83.2 µM
Outline: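 HepG2 cells exposed to compound 1 hr at 37C, then Mito-MPS dye 30 min. Ratio read of aggregate (540/590 nm) versus monomer (490/535 nm) fluorescence.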

[18] = qHTS assay for small molecule disruptors of the mitochondrial membrane potential - cell viability (AID 720634; calls by dose curve;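 also: human HepG2 liver cancer cells; nearly all actives have a fitted effect of over 20% in size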); conditions: HepG2 viability, ATP luminescence (CellTiter-Glo), 1 h; series mostly up to 83.2 µM
Outline: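 Cytotoxicity was measured by ATP quantitation in HepG2 wells that had first been treated with compound for 1 hr and stained with m-MPI dye; CellTiter-Glo incubation was 30 min at room temperature.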

[19] = biological target: Glucocorticoid receptor (Homo sapiens) (UniProt P04150); experiment: qHTS assay to identify small molecule antagonists of the glucocorticoid receptor (GR) signaling pathway (AID 720692; active = well fitted inhibition curve with a large enough effect in the signal ratio in the repeat runs, not every such curve was filed as active; the % refers to the signal ratio); conditions: GR-bla HeLa, beta-lactamase FRET ratio, dexamethasone-stimulated, 18 h; series mostly up to 58.5 µM
Outline: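 Antagonism was scored as loss of dexamethasone-driven (5 nM final) reporter signal in HeLa cells bearing a glucocorticoid response element–beta-lactamase construct, after 18 h compound exposure at 37 C and 2 h FRET substrate loading.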

Glucocorticoid receptor (Homo sapiens), sequence (P04150 whole entry, looked up): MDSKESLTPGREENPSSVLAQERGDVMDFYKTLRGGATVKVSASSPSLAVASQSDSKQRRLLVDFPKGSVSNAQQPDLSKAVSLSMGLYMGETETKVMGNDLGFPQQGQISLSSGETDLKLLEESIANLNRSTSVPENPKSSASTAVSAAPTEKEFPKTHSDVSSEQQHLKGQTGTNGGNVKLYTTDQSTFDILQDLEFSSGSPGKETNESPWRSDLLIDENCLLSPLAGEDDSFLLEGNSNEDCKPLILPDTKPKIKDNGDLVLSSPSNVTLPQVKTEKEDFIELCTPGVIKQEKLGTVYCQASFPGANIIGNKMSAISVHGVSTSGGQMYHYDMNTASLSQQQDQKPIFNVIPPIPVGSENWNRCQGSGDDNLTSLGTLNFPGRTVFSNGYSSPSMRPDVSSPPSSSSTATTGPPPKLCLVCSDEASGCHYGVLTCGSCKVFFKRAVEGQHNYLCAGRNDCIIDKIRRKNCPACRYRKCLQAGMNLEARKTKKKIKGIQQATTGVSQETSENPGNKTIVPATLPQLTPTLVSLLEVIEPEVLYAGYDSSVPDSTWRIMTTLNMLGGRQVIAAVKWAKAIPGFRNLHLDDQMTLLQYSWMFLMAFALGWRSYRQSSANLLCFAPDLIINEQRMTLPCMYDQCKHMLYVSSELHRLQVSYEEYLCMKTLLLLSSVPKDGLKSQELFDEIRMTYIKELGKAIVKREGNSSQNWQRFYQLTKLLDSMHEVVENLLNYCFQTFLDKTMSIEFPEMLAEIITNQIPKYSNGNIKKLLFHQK

Row | SMILES | Potency [1] | Potency [2] | Potency [3] | Potency [4] | Potency [5] | Potency [6] | Potency [7] | Potency [8] | Potency [9] | Potency [10] | Potency [11] | Potency [12] | outcome [13] | Potency [14] | outcome [15] | Potency [16] | Potency [17] | Potency [18] | Potency [19]
1 | CC(C)(C)C1(O)CCN2CC3c4ccccc4CCc4cccc(c43)C2C1 (centres undefined) | inactive | 13.3 µM (active) | inactive | inactive | inactive | inactive | inactive | inactive | inactive | inactive | inactive | inactive | inactive | inactive | inactive | inactive |  |  | 
2 | C=C1CC[C@@H]2[C@](C)(CO)[C@H](O)CC[C@@]2(C)[C@@H]1C/C=C1/C(=O)OC[C@H]1O | inactive | inactive | inactive | inactive | inactive | inactive | inactive | inactive | inactive | inactive | inactive | inactive | inactive | inactive | inactive |  | inactive |  | 
3 | CCN(CC)CCOc1ccccc1OC | inactive | inactive | inactive | inactive | inactive | inactive | inactive | inactive | inactive | inactive | inactive | inactive | inactive | inactive | inactive | inactive |  |  | 
4 | S=C=Nc1ccc(N=C=S)cc1 | inactive | inactive | inactive | inactive | inactive | inactive | inactive | inactive | inactive | inactive | inactive |  | inactive | inactive | inactive |  |  | inactive | 
5 | CCOc1cc(-c2nccc3cc(OC)c(OC)cc23)cc(OCC)c1OCC | inactive | inactive | 26.6 µM (active) | inactive | inactive | inactive | inactive | inactive | inactive | inactive | inactive | inactive | inactive | inactive | inactive | inactive |  |  | inactive
6 | CC1(C)S[C@@H]2[C@H](NC(=O)C(N)c3ccccc3)C(=O)N2[C@H]1C(=O)OC1OC(=O)c2ccccc21 (some centres undefined) | inactive | inactive | inactive | inactive |  | inactive | inactive |  | inactive | inactive | inactive | inactive | inactive | inactive | inactive |  |  | inactive | 
7 | O=C(NOC[C@H](O)CO)c1ccc(F)c(F)c1Nc1ccc(I)cc1F | inactive | inactive | inactive | inactive | inactive | inactive | inactive | inactive | inactive | inactive | inactive |  | inactive | inactive | inactive |  |  | inactive | 
